# Compounds without any hit were thinned out: in the full panel of roughly 79,000, 15% have a hit. Values without a mark were called inactive. Activity calls are given as the source filed them. No stated cut-off is given here; in the data, active means growth inhibition above about 70%; inactive means the rest.
# Experiments:
# [1] = NCI Yeast Anticancer Drug Screen. Data for the rad50 strain (AID 155);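 further: 0% = growth of vehicle-only cultures of the same strain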; details: S. cerevisiae rad50 strain growth inhibition, stronger effect = higher value
# Summary of the method: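 Compounds were tested on a yeast strain with an engineered DNA damage repair alteration; the reported value is growth inhibition normalised to vehicle treatment.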
# [2] = NCI Yeast Anticancer Drug Screen. Data for the mec2-1 strain (AID 157); details: S. cerevisiae mec2-1 strain, stronger effect = higher value
# Summary of the method: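 mec2-1 yeast strain, carrying an alteration in DNA damage repair or cell cycle control, was exposed to compounds; growth inhibition was measured relative to vehicle-treated controls.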
# [3] = NCI Yeast Anticancer Drug Screen. Data for the sgs1 mgt1 strain (AID 161);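 further: 0% = growth of cultures given vehicle only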; details: S. cerevisiae sgs1 mgt1 strain, stronger effect = higher value
# Summary of the method: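 Growth of a repair-deficient yeast mutant was monitored after compound treatment and expressed as inhibition relative to vehicle-treated cultures.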
# [4] = NCI Yeast Anticancer Drug Screen. Data for the cln2 rad14 strain (AID 165);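 further: 0% = growth equal to vehicle treated cultures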; details: S. cerevisiae cln2 rad14 strain, stronger effect = higher value
# Summary of the method: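 Yeast carrying cln2 and rad14 alterations (cell cycle control and DNA damage repair) were exposed to compounds. Growth inhibition was measured against vehicle-treated controls.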
# [5] = NCI Yeast Anticancer Drug Screen. Data for the bub3 strain (AID 167); details: S. cerevisiae bub3 mutant strain, stronger effect = higher value
# Summary of the method: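 Growth of a checkpoint-deficient yeast mutant is measured after compound exposure. Values represent inhibition relative to vehicle.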
# [6] = NCI Yeast Anticancer Drug Screen. Data for the mlh1 rad18 strain (AID 175); details: S. cerevisiae mlh1 rad18 strain growth inhibition, stronger effect = higher value
# Summary of the method: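 Growth inhibition of the yeast strain was measured after compound exposure and expressed relative to vehicle-treated controls. The strain carries defined defects in DNA damage repair.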
# [7] = at 5.0 µM (retest, dose inferred, filed as 0.5)
# [8] = at 50.0 µM (retest, dose inferred, filed as 5.0)
Structure (SMILES),"growth inhibition [1, 7]","growth inhibition [1, 8]",growth inhibition ([1]; at 50.0 µM),"growth inhibition [2, 7]","growth inhibition [2, 8]",growth inhibition ([2]; at 50.0 µM),"growth inhibition [3, 7]","growth inhibition [3, 8]",growth inhibition ([3]; at 50.0 µM),"growth inhibition [4, 7]","growth inhibition [4, 8]",growth inhibition ([4]; at 50.0 µM),"growth inhibition [5, 7]","growth inhibition [5, 8]",growth inhibition ([5]; at 50.0 µM),"growth inhibition [6, 7]","growth inhibition [6, 8]",growth inhibition ([6]; at 50.0 µM)
C=C1CC(O)C2C(C[Se]c3ccccc3)C(=O)O[C@@H]2C2C(=C)[C@@H](O)CC12 (some centres undefined),-3%,27%,46.4%,1%,36%,52.1%,0%,43%,29.6%,-5%,5%,-13.3%,-9%,11%,30.2%,-2%,30%,70.7% (active)
Nc1c(Cl)nc(C(F)(F)F)nc1NCc1ccccc1,60%,99% (active),39.7%,99% (active),99% (active),8.25%,97% (active),99% (active),1.45%,99% (active),99% (active),-48.1%,99% (active),99% (active),23.7%,91% (active),99% (active),5.35%
Cc1ccc(NC(=S)SCc2ccc(Cl)cc2)cc1C,12%,94% (active),94.9% (active),-5%,60%,98.2% (active),1%,94% (active),98% (active),-4%,34%,86.8% (active),18%,68%,97.5% (active),1%,82% (active),98.6% (active)
OC1(c2ccc(Br)cc2)C2CCCCC2C2CCCCC21 (centres undefined),36%,92% (active),98% (active),7%,95% (active),98.5% (active),18%,95% (active),98.3% (active),-4%,92% (active),97.7% (active),7%,93% (active),98.4% (active),10%,95% (active),98.2% (active)
CC1=C(C(=O)Nc2cccc3ccccc23)C(c2cccc([N+](=O)[O-])c2)C(C(=O)Nc2cccc3ccccc23)=C(C)N1,27%,40%,76.2% (active),22%,50%,60.2%,7%,32%,77.1% (active),-3%,14%,70.6% (active),34%,58%,81.5% (active),-22%,23%,88.1% (active)
O=[N+]([O-])c1cccc(C=Nc2ccccc2O)c1,22%,34%,63.1%,12%,31%,41.8%,13%,35%,52.7%,-4%,7%,17.6%,23%,82% (active),76% (active),24%,48%,70.8% (active)
N/C(CC(=O)NOC(=O)c1ccccc1)=N/OC(=O)c1ccccc1,55%,99% (active),99% (active),19%,99% (active),99.5% (active),54%,62%,99.5% (active),6%,100% (active),99% (active),-6%,99% (active),99.2% (active),27%,99% (active),99.2% (active)
NC(=S)C1CCC(C2CCCCC2)CC1 (centres undefined),5%,97% (active),96.5% (active),14%,96% (active),94.8% (active),13%,97% (active),97.2% (active),-4%,94% (active),83.5% (active),13%,97% (active),96.3% (active),21%,97% (active),95.8% (active)
O=C(Oc1c(Cl)c(Cl)c(Cl)c(Cl)c1Cl)c1ccc(Cl)cc1,25%,99% (active),99.6% (active),19%,99% (active),99.7% (active),24%,99% (active),99% (active),13%,99% (active),99.7% (active),15%,99% (active),99.7% (active),30%,99% (active),99.2% (active)
O=C(c1ccccc1)N(C(=S)N(C(=O)c1ccccc1)c1ccccc1)c1ccccc1,-3%,12%,99% (active),-1%,-2%,99.7% (active),1%,-4%,99.2% (active),3%,-7%,98.8% (active),0%,-3%,99% (active),-1%,-3%,99.1% (active)
O=P(O)(CN1CCN(CP(=O)(O)c2ccccc2)CCN(CP(=O)(O)c2ccccc2)CC1)c1ccccc1,17%,65%,86.7% (active),4%,61%,81.8% (active),11%,51%,85% (active),12%,58%,60%,30%,72% (active),88.3% (active),22%,53%,80.3% (active)
CC(CCC(=O)O)(c1cc(Br)c(O)c(Br)c1)c1cc(Br)c(O)c(Br)c1,19%,91% (active),90.8% (active),-1%,72% (active),90% (active),-2%,75% (active),81.5% (active),-16%,75% (active),92.4% (active),-3%,78% (active),88.6% (active),-14%,87% (active),90.4% (active)
CC1(C)CCN(CCOC(=O)C(c2ccccc2)C2C=CCCC2)C1 (centres undefined),-3%,46%,64.2%,25%,50%,56.6%,29%,69%,77% (active),3%,32%,73.7% (active),4%,26%,69.8%,38%,65%,70%
COC1OC(CO)C(O)C(OC(=O)c2ccc([N+](=O)[O-])cc2)C1OS(=O)(=O)c1ccc(C)cc1 (centres undefined),2%,0%,31.8%,-1%,7%,-0.1%,-1%,0%,18.7%,-1%,-1%,-2.5%,2%,-2%,-0.2%,27%,7%,10.6%
COc1ccc2ccccc2c1Cc1c(OC)ccc2ccccc12,-2%,98% (active),-11.7%,-2%,98% (active),8.65%,-2%,98% (active),-2.7%,-15%,98% (active),7.65%,-5%,98% (active),-6.35%,0%,98% (active),9.35%
c1c2c(cc(-n3nnc4c3CCCCCC4)c1-n1nnc3c1CCCCCC3)CCCCCC2,30%,30%,89.4% (active),26%,26%,90.5% (active),23%,23%,89.5% (active),17%,17%,91.1% (active),7%,7%,90.4% (active),27%,27%,87.3% (active)
S=C(Nc1ccccn1)c1ccccn1,-3%,9%,23.9%,6%,21%,50.3%,2%,43%,69%,-11%,-7%,18.6%,3%,33%,55.8%,3%,46%,51.4%
CC/C(=C(\CC)c1ccc(O)c(CN(CC)CC)c1)c1ccc(OC)cc1,-1%,68%,99.4% (active),15%,62%,99.7% (active),-31%,92% (active),99.6% (active),-1%,80% (active),99.5% (active),0%,65%,99.4% (active),5%,99% (active),99.5% (active)
